The source of these data is PubChem BioAssay AID1508600 (Functional Genomics Laboratory (NCATS/FGL), 2020).

Screen size: about 53,000 sequences; about 3,700 (7%) were called active. The entries come from a sample that favours actives as a whole. A number with no mark means an inactive call.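 How the source made its calls: active means gene knockdowns whose robust z-score for IL-1 alpha signal is at least 2 or at most -2, so actives lie on both sides; inactive means the rest.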

A short description of the assay: Components of the Cytosolic LPS Sensing Pathway: Gene Identification via Genome-wide siRNA Screen.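 Further: robust z of the log signal after scaling to non-targeting control siRNA wells of the plate.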 The settings on record: RAW264.7 macrophages, IL-1a HTRF, actives lie on both sides, screened at 100 nM (by protocol), cells primed 5 h with Pam3CSK4 first. In outline: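 Cells (RAW264.7, 1×10^4 per well) were transfected with siRNA at 100 nM and cultured 48h at 37 degrees C. Pam3CSK4 was added for 5 hours; LipidA transfection followed for 24 hour. IL-1a was then measured by HTRF.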
GGUGGCAGUCACCAUUCUUTT against Il17rd: the z-score is -0.364.
For GUAGAAGAUGGAAUUUUUGTT against Rpl22l1, the z-score was 0.048.
With GCAAUUAGUAACUGAGAAUTT against Dpp10, the z-score was 0.0628.
Then GCACUGUCGCAUCAUCAGATT against D230025D16Rik, with 1.83; and GCCUGAAUAUUGCUAUCACTT against Gpr107, with 2.35 (active); and “GGACUACUCUGCCAGAUGGTT against Fam71f1”, with 0.0252.
The result for GCAGGCUACCUCUAAUCCATT against Slc23a3 reads -0.241; that for GGUGGAUGAAGAGUAUAAGTT against Phka2, 0.338.
As to GGGUUUCUGUUAAUCCACATT against H3c8, the z-score is -1.38.
Then GCCACAAUGGGCAGUCUUATT against Kcp, with 0.0139; and GGGUAUUUUCACUGAAAGUTT against Ltbp3, with 0.431.
On to GGAUGUGCCAUUGAAGAUCTT against Atg4c, for which the z-score was 2.07 (active).
Then GGAAAACAAGGAACAUGCGTT against Scgb1b2, with 0.138; and GCCUAUCCGACAACUUAGUTT against Slc25a17, with 0.136.
The result for UGUAUCUUUCUGUAGUUCUTT against Taar7e reads 0.195; that for “GGGUAUUUUGACAAUUUGGTT against Lrig3”, -0.576; that for GGUCUGGAAUGGAGAACAGTT against Suox, 2.73 (active).
Then GCUAUUCUGUCUACGUGUATT against H2bc18, with -0.356; and GGAUUCCAGAUUAAAUGAUTT against Rfc1, with 1.09; and GGUGAGUUUUGCUAAAAGUTT against Syp, with 0.783.
As to GCUUCUCAGAAGAUGUACUTT against Rgs16, the z-score is -1.06.
Take CCAUGCACAAUUACAAGCUTT against Ret: the z-score is -0.000288.
Then GGCAGAAGCAGAUAUUAGATT against Rbmxl1, with 2.23 (active); and GGGCAGAUGUAAUUCUUGUTT against Ctsm, with 1.91; and CGGUUCUUCCAUCAAAUGGTT against Prodh, with 1.07.
In the case of CCAACAAUGUUUAAAGGAUTT against Olfr476, the z-score is -0.32.
Then GGAACAAGGCUUUUUCCACTT against Olfr481, with 0.566; and CCAGUUCGAUGUGGUAAUATT against St3gal5, with 1.11; and GGAUCAACAUCAGAGUUCUTT against Zfp119b, with -0.562.
The result for GGUCGUGUUCGAGCAAACCTT against Tpi1 reads -0.725.
Regarding GGUUCAACGCAAAGUUCGCTT against Aldh4a1, the z-score was 0.347.
Regarding GGCUGGUAAUUCACUUAAUTT against Kcnk2, the z-score is -2.54 (active).
As to GGGAUCAUCUCUUUUGCUGTT against Olfr720, the z-score was -1.33.
As for GGAAACCUACCGUUACCUATT against Kcnj5, the z-score was -0.181.
Regarding GGUCAAAGAGUUCUGUGAATT against Ppp2r1a, the z-score was -0.79.
Turning to GGAGAAGUCAUUGUUUUUGTT against Klhdc2, the z-score was -0.493.
The result for GGACAAGGAACAGAGCCUUTT against Rnf183 reads -1.27; that for CGUGGAGAUCAUCCACUCATT against Inf2, -2.44 (active).
GCCAUUGCUAGUAAUUCUUTT against Vkorc1l1: the z-score was 0.444.
Then GCUGACAAAACUGCUAAACTT against Ctnnb1, with 0.948; and CCUAUAACUCCAAGGAUACTT against Lexm, with 0.628.
The result for GGCAAAAUGAAGAAGCUGATT against Hdac6 reads -1.3; that for GGAAUGGAAUACAAAGUCATT against Isg20l2, -0.305.
Then GGUCUUUGAUCUACGAAUGTT against Rhobtb2, with 0.825.
For CGUGAGGUUAUGAUGUAUUTT against Gm5444, the z-score was -1.3.
In the case of GGCUCCUGGUUCUACAUCCTT against Itpr2, the z-score was -2.54 (active).
As to AUUGGACUUCUACAUGGCUTT against Olfr207, the z-score is 1.43.
The result for GGUGUUCUUGAAGUUUAUATT against Zfp157 reads 0.579; that for GGAUGUGCUGACCUUACAGTT against Gaa, 2.35 (active).
Turning to GCUUUCACUAAUCAGUACATT against Setd5, the z-score is -0.0813.
Take GGUCUAUCGCUUGCUUUUUTT against Abca2: the z-score is 1.67.
The result for GGGCCAGACUCCAUACUAUTT against Arid1a reads 3.71 (active).
Then GGCUUUUUGUUAAGGCAGCTT against Ap1ar, with 1.59; and GCUGAUCCAACUGGAAUCUTT against Cep164, with 0.61; and CCCUAAAAGACAAAGUGCUTT against Cmtm3, with 0.877.
The result for GGAACUCCAGCUUUUGGUCTT against Sox13 reads 2.51 (active); that for GGCACUCAACACCUGUAUATT against Olfr640, -1.34; that for GGGCACCUAGUUUCCAUGATT against Cox7b, -0.385.
On to GCAGCAUCCAACUUCCGCUTT against Ffar2, for which the z-score is 3.35 (active).
The result for GGAUAUCAUCGUGUUUAUUTT against Vps45 reads 0.612.
The result for GCACAUGCCAUACAACCAUTT against Fads1 reads 0.655; that for GGUUAGGUUGAUGAAUAAGTT against Eif4ebp2, 2.46 (active); that for GCAAAUUUAAGAGAAGUUGTT against Dse, -0.132.
For CGAGCUUUCUUCGUACACCTT against Dvl2, the z-score was -1.74.
Then GGUGGUCCUGGAUCUUUAUTT against Spon2, with -0.986; and CCAAGGUGCUGUUGGUAUATT against Ssr2, with 0.248; and CGAGCAUAAAAGUUAUGUGTT against Chaf1b, with 1.07.
The result for GGACACAAGUUUUCAGAUCTT against Elmod2 reads 3.02 (active); that for GGAAAAGCUCAAUGUCCUCTT against Tex13b, -0.141.
Turning to CCCGGUAUUAAAUUUAAUGTT against Aox4, the z-score is 0.807.
The result for GCAUAUGAUUGUCAUGAGUTT against Olfr319 reads -1.47; that for GCUAAGUCGGAUGAUAGAATT against Ttc16, -0.742; that for GCUGCUAAUAUCAAUAACGTT against Prf1, -0.809.
Then GGCUGUGGAAGUGCAGAACTT against Dnmt3a, with -2.53 (active); and GGGUAUUCAUGAUGUCUUUTT against Kctd6, with 1.39; and GGAAUGUUAACAAAGAGCATT against Sgcb, with 0.8.
GGUGGUCUACCAGCAUUUGTT against Pde4dip: the z-score is 2.16 (active).
In the case of GUGAUGUCACUAAUGCCAATT against Cd99, the z-score was 0.628.
On to CGACCAGCCAUGGUACAAATT against Ptprd, for which the z-score was -0.83.
For GCAGAAAUACUGGCGAAUATT against Gm9725, the z-score was 0.607.
The result for GGAGGAGCGUACUAUUUAATT against Slc12a2 reads 3.34 (active); that for GGAUGUAUGAUGCAGUUAUTT against Olfr1211, 1.89.
Turning to GCUUUUCAUAUCUCUUGCATT against Olfr1385, the z-score was 0.408.
The result for GGUCAAAGUGUAACUUGUUTT against Rwdd4a reads -0.0956; that for GGGUUGAUAGAAGUUUUUATT against Cpeb1, 0.612.
Then GCAGGUUUGAUAUAAAAUCTT against Uba2, with 0.162.
GGCUGUGAUUGGCAAUCUATT against 6430548M08Rik: the z-score is -3.04 (active).
Then GCUAGUCAGAAGAAGUACUTT against Actrt2, with -0.402; and GGCUCUGUGUUGGUAAUGATT against Yipf1, with -0.538.
The result for GGACAUUGAGGAUUAUGUCTT against Med24 reads 0.332.
Then GCCCAAAAAGGAAUUAAUUTT against Pak3, with -0.176.
As for CCUUCGUAGUCUUGAUGUGTT against Olfr1179, the z-score is -0.104.
The result for GGUAGAAAUUUACCUCAUUTT against Dusp4 reads -1.42.
CCUGGACAUAACCAAUGUATT against Glrp1: the z-score is 1.5.
The result for GCGGUUAGCACAAUGUGAATT against Ppp2cb reads -0.577.
Take GGAAGAGAAUCAAGAGCCATT against Lrrc10: the z-score was -2.65 (active).
For GGAGAAGCUCUUAAAGAAATT against Traf3ip3, the z-score was 0.959.
Then GGUGGUUAAAUGGUUUUAATT against Prkg2, with 1.98; and GGAUCUUAGCAUGUCAACATT against Zfp330, with -1.29; and “GGCGACACAUUAAAAUAGUTT against Mepe”, with 2.19 (active).
The result for CCCAUCAUUCCUUUCUUACTT against Ndfip2 reads 0.193; that for GGACAAAUUUGCAUAGAUUTT against Rab10os, 2.93 (active); that for GGAAUUAAGUCAUCAGGAATT against Slc6a5, -0.763.
Turning to GGUGACUUGCUUUAGAAAATT against Tnfaip8l1, the z-score was 0.184.
For the sequence GAAGGACACCCUUAUAUUUTT against Olfr1216, the z-score was 0.892.
Then GCCAUCGUCUACCUAUGACTT against Olfr358, with -1.85; and GGAUGUGACAUGAAUCCUGTT against Ankle1, with -0.49.
The result for GGAGCAGAAUGAGAAGACUTT against Marchf8 reads 2.16 (active).
